HIV RNase H inh-1: HIV-1 RT RNase H inhibitors, primary screen, biochemical, fluorescence. inhibition, % at 10 µM. AID 565, 2006. hit rate 1.9% among 65,000. RT-RNase H RNA/DNA duplex cleavage; in the data active means inhibition above about 50%
RmlC RmlD mix: RmlC and RmlD coupled enzyme inhibitors, primary screen, biochemical, 384-well, compound mixtures, retest; RmlC/RmlD coupled enzyme inhibition, 384-well mixture HTS; inhibition, % at 5.5 µM; hit rate 0.39% among 110,000; AID 1532, 2009; in the data active means inhibition above about 30%, passing the limit was not always enough; inconclusive means no clear call, values can overlap the other calls
HIV RNase H inh-2: HIV-1 RT RNase H inhibitors, retest, confirmation, biochemical; Recombinant RT RNase H, fluorescent RNA/DNA duplex cleavage; shares compounds with HIV RNase H inh-1; inhibition, % at 10 µM; hit rate 39% among 1,000; AID 651, 2007; in the data active means inhibition above about 48%; inconclusive means no clear call, values can overlap the other calls
Of the large screens only hits and unclear results are named; the others gave an inactive call (follow-up assays come after a bar, where shown). The entries come from a sample that favours hits as a whole.

O=C(CSc1nc2c([nH]c3ccccc32)c(=O)n1-c1ccccc1)N1CCOCC1	none
CN(C)c1ccc(NC(=O)CCCc2ccccc2)cc1	none
CSCSC1=C(C#N)C(c2ccc(Cl)cc2)C(C(C)=O)=C(C)N1 (stereo not given)	HIV RNase H inh-1 61 | HIV RNase H inh-2 inactive
c1ccc(-n2nnc3c(N4CCOCC4)ncnc32)cc1	HIV RNase H inh-1 67 | HIV RNase H inh-2 inactive
N#CC1=C(N)SC(N)=C(C#N)C1CCc1ccccc1	HIV RNase H inh-1 71.9 | HIV RNase H inh-2 inactive
COC(=O)c1ccc(OCC2c3cc(OC)c(OC)cc3CCN2C(=O)c2ccco2)cc1 (stereo not given)	none
CN1CCN(C2=C(Cl)C(=O)N(c3ccc(Cl)cc3)C2=O)CC1	HIV RNase H inh-1 82 | HIV RNase H inh-2 inactive
CCOc1ccc(C2C(C#N)=C(N)SC(N)=C2C#N)cc1OC	HIV RNase H inh-1 68.8 | HIV RNase H inh-2 inactive
CCOC(=O)Cc1csc(NC(=O)CSc2nc(N)c3c(C)c(C)sc3n2)n1	none (no result: HIV RNase H inh-1)
Cc1nnc(NC(=O)NC(C)N2C(=O)C3C4C=CC(C4)C3C2=O)s1 (stereo not given)	HIV RNase H inh-1 55.4 | HIV RNase H inh-2 inactive
O=C(CN1C(=O)NC2(CCc3ccccc32)C1=O)c1ccc2c(c1)OCCO2 (stereo not given)	none
COc1ccc(N2C(=O)C(Cl)=C(N3CCN(Cc4ccccc4)CC3)C2=O)cc1	HIV RNase H inh-1 90 | HIV RNase H inh-2 inactive
CCOC(=O)N1CCN(C(=O)c2cnn3c(C(F)F)cc(-c4ccc(C)cc4)nc23)CC1	none
CCCNc1cc(C)c(C#N)c2nc3ccccc3n12	none (no result: HIV RNase H inh-1)
COc1cccc(C(=O)Nc2ccccc2N2CCOCC2)c1	none
O=C(O)C1=C[C@H](c2ccc(F)cc2)C[C@H](OCc2ccc(CO)cc2)O1	none (no result: HIV RNase H inh-1)
Cc1cc(C)c(C)c(C(=O)CSc2nnc(-c3ccc4[nH]c(C)c(C)c4c3)o2)c1C	none (no result: HIV RNase H inh-1)
CSc1ccc(C2Nc3ccccc3-c3cc(C)nn32)cc1 (stereo not given)	HIV RNase H inh-1 71 | HIV RNase H inh-2 inactive
CCOC(=O)/C=C/c1ccc2c(c1)S(=O)(=O)N(Cc1ccc(OC)cc1)[C@H]2CC(=O)OCC	none (no result: HIV RNase H inh-1)
Cc1ccc(NC(=O)c2cc(S(=O)(=O)c3ccccc3)ccc2Cl)cc1	none (no result: HIV RNase H inh-1)
COc1ccc(C2N=C(N)N=C(N)N2c2ccccc2OC)cc1OC (stereo not given)	none (no result: HIV RNase H inh-1)
O=C(CSc1nnc(-c2ccc(O)cc2)o1)Nc1ccc2c(c1)OCCO2	none (no result: HIV RNase H inh-1)
CCOC(=O)N1CCN(c2c(F)cc3[nH]c(=S)[nH]c3c2Br)CC1	none
O=[N+]([O-])c1cc(-c2csc(NC(CO)c3nc4ccccc4n3CCOCCO)n2)ccc1Cl (stereo not given)	none (no result: HIV RNase H inh-1)
Nc1c(C(=O)Nc2nc3ccccc3s2)sc2nc(-c3cccs3)ccc12	none (no result: HIV RNase H inh-1)
N#CC1=C(N)SC(N)=C(C#N)C1c1cccc(Oc2ccccc2)c1	HIV RNase H inh-1 70.4 | HIV RNase H inh-2 inactive
Clc1cccc(Cl)c1NC1=NCCN1	none (no result: HIV RNase H inh-1)
CCCn1c(=O)n(C)c(=O)c2c3oc(=O)c(NC(=O)c4ccc(F)cc4)cc3[nH]c21	none (no result: RmlC RmlD mix)
C=CCOC(=O)C1=C[C@@H](c2coc3ccccc3c2=O)[C@H](CCCO)[C@@H](OCC)O1	none (no result: HIV RNase H inh-1)
c1ccc(-n2ncc3c2ncn2nc(-c4ccco4)nc32)cc1	HIV RNase H inh-1 60 | HIV RNase H inh-2 68
CCC(C)C(NC(=O)C1CCC(C)CC1)C(=O)NCc1ccccn1 (stereo not given)	none (no result: HIV RNase H inh-1)
COc1ccccc1NC(=O)c1sc2nc(-c3ccco3)ccc2c1N	HIV RNase H inh-1 84 | HIV RNase H inh-2 inactive
CN(C(=O)COC(=O)c1ccc2c(c1)NC(=O)CS2)C1CCS(=O)(=O)C1 (stereo not given)	none (no result: HIV RNase H inh-1)
Cc1ccc(-n2c(SCC(=O)NCC3CCCO3)nnc2-c2ccoc2C)cc1 (stereo not given)	HIV RNase H inh-1 83.7 | HIV RNase H inh-2 inactive
COc1ccc(/C=N/NC(=O)Nc2nonc2N)cc1	none (no result: HIV RNase H inh-1)
Cc1ccccc1N1C(=O)c2sc3nc4c(c(=O)n3c2C1=O)CCC4	HIV RNase H inh-1 88 | HIV RNase H inh-2 80
COc1ccc(-n2c(SCC(=O)N3CCCC3)nc3c([nH]c4ccccc43)c2=O)cc1	HIV RNase H inh-1 87.2 (no result: RmlC RmlD mix) | HIV RNase H inh-2 87.8
CCC(=O)N(Cc1cc(=O)[nH]c2ccccc12)c1cccc(C)c1	HIV RNase H inh-1 69.8 | HIV RNase H inh-2 inactive
COc1ccc(NCc2cc3ccccc3[nH]c2=O)cc1	none
CCOC(=O)c1sc(NC(=O)c2cc(-c3ccccc3)nc3ccccc23)c(C#N)c1C	none (no result: HIV RNase H inh-1)
Cc1cccc(N2CCN(C(=O)c3cc4c(=O)n(C)c5ccccc5c4n3C)CC2C)c1 (stereo not given)	none
COc1ccccc1C1CC(c2ccc(C)cc2)Nc2ncnn21 (stereo not given)	none
CC(C)CC(=O)NC(NCC1CCCO1)C(Cl)(Cl)Cl (stereo not given)	none (no result: HIV RNase H inh-1)
CCOC(=O)c1cc2sccc2n1CC(=O)O	none (no result: HIV RNase H inh-1)
Cc1ccnc(NC(=O)CN(C)S(=O)(=O)c2cccc3nsnc23)c1	none
COc1nc(-c2ccc(Cl)cc2)ccc1-c1noc(-c2ccncc2)n1	HIV RNase H inh-1 63.9 (no result: RmlC RmlD mix) | HIV RNase H inh-2 inactive
CCCCN(CCCC)S(=O)(=O)c1ccc(NC(=O)Cc2cccs2)cc1	none (no result: HIV RNase H inh-1)
Cc1cc(=O)[nH]c(SCC(=O)C23CC4CC(CC(C4)C2)C3)c1C#N	HIV RNase H inh-1 61.4 | HIV RNase H inh-2 inactive
COc1cccc(/C=N/n2c(C)c3c(C)nnc(C)c3c2C)c1O	none (no result: RmlC RmlD mix)
COc1ccc(C)c2sc(N3CCCC3)nc12	none
CN(C)NC(=O)c1ccsc1NC(=O)c1ccc(S(=O)(=O)N(C)C)cc1	none (no result: HIV RNase H inh-1)
Cc1ccc(NCCC(=O)c2ccc(Br)cc2)cc1	none (no result: HIV RNase H inh-1)
COc1ccc(C(c2nnnn2C(C)(C)C)N2CCN(c3nc4ccccc4s3)CC2)cc1 (stereo not given)	none
Cc1ccc(-c2csc(NC(=O)c3cccc(N4C(=O)CCC4=O)c3)n2)o1	HIV RNase H inh-1 57 | HIV RNase H inh-2 inactive
CC1(C)CC(=O)C(C(C2=C(O)CC(C)(C)CC2=O)c2cccc(O)c2)C(=O)C1 (stereo not given)	none
CCCCNC(=O)c1c(N)n(Cc2ccc3c(c2)OCO3)c2nc3ccccc3nc12	none (no result: HIV RNase H inh-1)
O=C1c2ccccc2C(=O)N1SC1CCCCC1	HIV RNase H inh-1 80.2 | HIV RNase H inh-2 inactive
N[C@@H](C(=O)N[C@@H]1C(=O)N2C(C(=O)O)=C(Cl)CS[C@H]12)c1ccccc1	HIV RNase H inh-1 59.3 | HIV RNase H inh-2 inactive
COCC(=O)N(C)C1(c2nnnn2CCOC(=O)Nc2cccc3ccccc23)CCCC1	none
CCC(C)(C)n1nnnc1C(c1ccc(O)c(OC)c1)N1CCN(c2nc3ccccc3s2)CC1 (stereo not given)	HIV RNase H inh-1 56.4 | HIV RNase H inh-2 inactive
CN=C(Nc1cc(C)nn1CCC#N)c1ccc(F)cc1	none
CCn1c(-c2nonc2NC(=O)c2ccccc2)nc2ccccc21	none (no result: HIV RNase H inh-1)
CCOc1ccc(Br)cc1C1C(C(=O)OC)=C(N)Oc2cc(N(C)C)ccc21 (stereo not given)	none (no result: HIV RNase H inh-1)
CCn1c(=O)cc(OCC(=O)Nc2ccc(Cl)cn2)c2ccccc21	none (no result: RmlC RmlD mix)
Cc1cnc(C(=O)Nc2ccc3c(c2)CCC3)cn1	none
CC(C)CN(C(=O)COC(=O)c1ccc2c(c1)NC(=O)CS2)C1CCS(=O)(=O)C1 (stereo not given)	HIV RNase H inh-1 77 | HIV RNase H inh-2 79

Source: PubChem BioAssay
